Reference: PubChem BioAssay (NCATS)
Inconclusive results are not listed. Entries that show only a call come without a potency. Calls of active or inactive are those of the source. Unless noted, calls follow the shape of the dose curve; as a rule, active = well fitted curve in the direction sought with a large enough effect; inconclusive = small, poorly fitted or top-dose-only effect, or another doubt; inactive = no such curve, though single readings can be large; an effect the other way counts as inactive or inconclusive.

What was measured:
[1] = Counterscreen for APE1 Inhibitors: Fluorescent Dye Displacement Validation Assay (AID 1707)
Summary of the method: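 Reaction mixture of 250 nM Thiazole Orange and 50 nM double-stranded abasic-site DNA was dispensed, compounds were pin-transferred, and fluorescence was read at endpoint (480 nm ex, 540 nm em). Reduced fluorescence indicated dye displacement by DNA binding.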

[2] = target: Endonuclease 4 (Escherichia coli (strain K12)) (UniProt P0A6C1); test: Counterscreen for APE1 Inhibitors: qHTS Validation Assay for Inhibitors of Endonuclease IV (AID 1708)
Summary of the method: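 The reaction buffer contained 50 mM Tris-HCl pH 7.5, 50 mM NaCl, 2 mM MgCl2, 1 mM DTT and 0.01% Tween-20. Incision of a 50 nM fluorophore/quencher THF substrate by 2 nM enzyme was measured kinetically.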

[3] = qHTS for differential inhibitors of proliferation of Plasmodium falciparum line 7G8 (AID 1815);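 also: parasite growth measured after three days of incubation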; also: potency is read from the fitted curve at half-maximal effect
[4] = qHTS for differential inhibitors of proliferation of Plasmodium falciparum line GB4 (AID 1816); conditions: Potency: Plasmodium falciparum GB4 proliferation inhibition;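 also: parasite growth measured after 72 h incubation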; also: potency is read from the fitted curve at half-maximal effect
[5] = qHTS for differential inhibitors of proliferation of Plasmodium falciparum line D10 (AID 1877);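 also: parasites grown with compound for 72 h before DNA staining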; also: potency is read from the fitted curve at half-maximal effect
[6] = qHTS for differential inhibitors of proliferation of Plasmodium falciparum line W2 (AID 1883); conditions: Potency: Plasmodium falciparum W2 proliferation inhibition;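 also: parasites grown with compound for 72 h before lysis and staining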; also: potency is read from the fitted curve at half-maximal effect
[7] = qHTS Assay for Modulators of Human Peripheral Myelin Protein 22 (PMP22) Expression/Activity (AID 1967; active = well fitted curve in the direction sought with a large enough effect in the signal ratio; the % refers to the signal ratio)
From the text: Charcot-Marie-Tooth-Association [CMTA]
NIH Chemical Genomics Center [NCGC]
Charcot-Marie-Tooth (CMT) disease was first characterized by Jean-Martin Charcot and Pierre Marie in France and, independently, by Howard Henry Tooth in England in 1886. CMT is one of the most common inherited neurological diseases, affecting about 125,000 Americans. […] The most common cause of CMT is known as CMT1A, and is caused by a duplication of the PMP22 gene, leading to over-expression of this protein. PMP22 is a glycosylated intrinsic membrane protein accounting for 2-5% of the myelin protein content and over-expression leads to demyelination and subsequently axonal loss.
A cell-based assay for PMP22 expression modulation was developed by Drs. Ned Mantei and Ueli Suter on behalf of the CMTA. This assay employs a mouse Schwann cell line, MSC80 (Boutry et al., 1992), that was engineered to have the mouse Pmp22 promoter driving expression of a green light-emitting click beetle luciferase (CBG68; Chroma-Gl developed by Promega Corp). A red light-emitting click beetle luciferase (CBR; developed by Promega Corp: CBG68 and CBR differ by only a few amino acids within the D-luciferin binding pocket) under control of the EF-alpha promoter is also stably expressed in the same cells for use as an internal control for nonspecific promoter- or reporter-based effects.
NCGC Assay Protocol Summary:
Cells were seeded in white solid 1536-well plates at between 500-750 cells/4uL in DMEM medium containing 10% FBS, w/o phenol red. After overnight incubation at 37 degree Celsius/5% C02, 23 nL of compounds or DMSO were delivered to each well using a pin tool, followed by 24h-incubation at 37 degree Celsius/5% C02. Then 4 uL Chroma-Glo luminescent substrate mix (Promega) was added to each well. Luminescence was measured on a ViewLux plate reader (Perkin Elmer) using a 540/25 nm filter for green luminescence and a 618/8 nm filter for red luminescence. The green and red luminescent signals were corrected for red and green luminescence filter overlap using filter calibration constants (determined using control cell lines expressing either the green or red CBLuc reporters using the procedures given in Davis et al., 2007). The %Activity was determined from the ratio of corrected green/red luminescent values. Green luminescent and ratio %Activity was determined by normalizing to the signal between of untreated cells (0% Activity)
Keywords: luminescence, PMP22, CMT1A, NCGC, CMTA, qHTS
Concentration-response curves were fitted to the signals arising from the green luminescence (PMP22 promoter driven expression) and the red luminescence (control promoter) as well as the calculated ratio. The concentration-effect curves were then classified based on curve quality (r2), response magnitude and degree of measured activity.

[8] = qHTS Assay for Identification of Small Molecule Inducers of Hypoxia Response (AID 2120; active = well fitted curve in the direction sought with a large enough effect in the signal ratio, with a control signal flat, not every such curve was filed as active; the % refers to the signal ratio)
Summary of the method: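 HRE-bla ME-180, 2500 cells/well, 0.5% dialyzed FBS medium; cpd titration, 17 h 37 degrees C; CCF4 2.5 h RT; Ex 405, Em 460/530 ratio -> %Activity, AC50.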

[9] = qHTS for differential inhibitors of proliferation of Plasmodium falciparum line 3D7 (AID 1876); also: potency is read from the fitted curve at half-maximal effect
[10] = qHTS for differential inhibitors of proliferation of Plasmodium falciparum line HB3 (AID 1886); conditions: Potency: Plasmodium falciparum HB3 proliferation inhibition;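 also: parasites grown with compound for 72 h before SYBR Green readout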; also: potency is read from the fitted curve at half-maximal effect

Question: Which outcome [1] does the source give for `Brc1ccc([C@H]2CN3CCSC3=N2)cc1` here?
Answer: inactive

Question: And the outcome [2]?
Answer: inactive

Question: What about the Potency [3] of the same molecule?
Answer: 11.2 µM (active)

Question: And the Potency [4]?
Answer: 12.6 µM (active)

Question: What about the Potency [5] of the same molecule?
Answer: inactive

Question: And the Potency [6]?
Answer: 7.94 µM (active)

Question: And the outcome [7]?
Answer: inactive

Question: With `Cn1cnc2c(NCc3ccccc3)nc(NCCO)nc21` as the molecule, how does the outcome [1] read?
Answer: inactive

Question: And the outcome [2]?
Answer: inactive

Question: What about the Potency [3] of the same molecule?
Answer: inactive

Question: With `CCCC(=O)c1cc(O)c(O)cc1O` as the molecule, how does the outcome [8] read?
Answer: inactive

Question: For `c1ccc2occc2c1`, which outcome [8] is on record?
Answer: inactive

Question: With `O=C(Oc1ccccc1)c1ccccc1O` as the molecule, how does the outcome [8] read?
Answer: inactive

Question: With `Cc1cc(C(C)(C)C)c(O)c(C(C)(C)C)c1` as the molecule, how does the outcome [8] read?
Answer: inactive

Question: Which outcome [8] does the source give for `C1=CC2C3C=CC(C3)C2C1` (stereo not given) here?
Answer: inactive

Question: For `C[N+](C)(C)CCO`, which outcome [1] is on record?
Answer: inactive

Question: What about the Potency [3] of the same molecule?
Answer: inactive

Question: And the Potency [4]?
Answer: inactive

Question: What about the Potency [9] of the same molecule?
Answer: inactive

Question: And the Potency [5]?
Answer: inactive

Question: And the Potency [6]?
Answer: inactive

Question: What about the Potency [10] of the same molecule?
Answer: inactive

Question: And the outcome [7]?
Answer: inactive

Question: For `CCCCC(CC)COC(=O)c1ccccc1C(=O)O` (stereo not given), which outcome [8] is on record?
Answer: inactive

Question: Which outcome [8] does the source give for `OCc1c[nH]c2ccccc12` here?
Answer: inactive

Question: Which outcome [8] does the source give for `O=C(NO)c1ccccc1` here?
Answer: inactive

Question: For `O=[N+]([O-])c1ccc(-c2nc(-c3ccc(F)cc3)c(-c3ccncc3)[nH]2)cc1`, which outcome [2] is on record?
Answer: inactive

Question: What about the Potency [3] of the same molecule?
Answer: 4.47 µM (active)

Question: And the Potency [4]?
Answer: 3.98 µM (active)

Question: And the Potency [9]?
Answer: 3.55 µM (active)

Question: And the Potency [5]?
Answer: 5.01 µM (active)

Question: And the Potency [6]?
Answer: 3.98 µM (active)

Question: What about the Potency [10] of the same molecule?
Answer: 4.47 µM (active)

Question: For `CC(C)C(C)(C)C(C)(C)C(C)(C)S`, which outcome [8] is on record?
Answer: inactive

Question: With `CC(C)(c1ccc(O)cc1)c1ccc(O)cc1` as the molecule, how does the outcome [8] read?
Answer: inactive

Question: For `Nc1cccc2c(N)cccc12`, which outcome [8] is on record?
Answer: inactive

Question: Which outcome [1] does the source give for `COc1ccccc1N1CCN(CCN2C(=O)CC3(CCCC3)CC2=O)CC1` here?
Answer: inactive

Question: And the outcome [2]?
Answer: inactive

Question: What about the Potency [4] of the same molecule?
Answer: inactive

Question: What about the Potency [9] of the same molecule?
Answer: inactive

Question: What about the Potency [5] of the same molecule?
Answer: inactive

Question: What about the Potency [10] of the same molecule?
Answer: inactive

Question: And the outcome [7]?
Answer: inactive

Question: For `COc1cc(C=O)ccc1O`, which outcome [8] is on record?
Answer: inactive

Question: For `O=C(c1ccccc1)c1ccccc1`, which outcome [8] is on record?
Answer: inactive

Question: Which results are given for `CN(C)c1cc2c(Nc3ccc4c(cnn4Cc4ccccc4)c3)ncnc2cn1`?
Answer: outcome [1]: inactive; Potency [3]: 5.01 µM (active); Potency [4]: 3.16 µM (active); Potency [9]: 3.55 µM (active); Potency [5]: 10 µM (active); Potency [6]: 3.55 µM (active); Potency [10]: 4.47 µM (active)

Question: What does the source list for `C[C@]12CCC(=O)C=C1CC[C@@H]1[C@@H]2[C@@H](O)C[C@@]2(C)[C@H]1CC[C@]2(O)C(=O)COC(=O)CCC(=O)O`?
Answer: outcome [1]: inactive; outcome [2]: inactive; Potency [4]: inactive; Potency [9]: inactive; Potency [5]: inactive; Potency [10]: inactive

Question: With `NC(N)=NCCCCN=C(N)N` as the molecule, how does the outcome [1] read?
Answer: inactive

Question: What about the outcome [2] of the same molecule?
Answer: inactive

Question: And the Potency [3]?
Answer: inactive

Question: What about the Potency [4] of the same molecule?
Answer: inactive

Question: What about the Potency [9] of the same molecule?
Answer: inactive

Question: And the Potency [5]?
Answer: inactive

Question: What about the Potency [6] of the same molecule?
Answer: inactive

Question: What about the outcome [7] of the same molecule?
Answer: inactive

Question: With `CC(C)(C)c1ccc(O)c(O)c1` as the molecule, how does the outcome [8] read?
Answer: inactive

Question: With `CC(C)N(CCC(=O)c1ccc2ccccc2c1)Cc1ccccc1` as the molecule, how does the outcome [1] read?
Answer: inactive

Question: And the outcome [2]?
Answer: inactive

Question: And the Potency [9]?
Answer: inactive

Question: What about the Potency [5] of the same molecule?
Answer: inactive

Question: What about the Potency [10] of the same molecule?
Answer: inactive

Question: Which results are given for `COc1cccc2c1[C@@H]1CN(CCCCn3c(=O)[nH]c4c(sc5ncc(-c6ccccc6)nc54)c3=O)C[C@@H]1CO2`?
Answer: outcome [1]: inactive; Potency [3]: 11.2 µM (active)

Question: Which outcome [8] does the source give for `Oc1ccccc1` here?
Answer: inactive

Question: With `O=C1NC(c2cccc([N+](=O)[O-])c2)=CCN1c1ccccc1O` as the molecule, how does the outcome [1] read?
Answer: inactive

Question: And the outcome [2]?
Answer: inactive

Question: And the Potency [3]?
Answer: inactive

Question: What about the Potency [4] of the same molecule?
Answer: inactive

Question: And the Potency [9]?
Answer: inactive

Question: What about the Potency [5] of the same molecule?
Answer: inactive

Question: And the Potency [10]?
Answer: inactive

Question: What about the outcome [7] of the same molecule?
Answer: inactive

Question: For `CC(=O)OC/C=C(C)/C=C/C=C(C)/C=C/C1=C(C)CCCC1(C)C`, which outcome [8] is on record?
Answer: inactive

Question: Which outcome [8] does the source give for `Brc1ccccc1-c1ccccc1` here?
Answer: inactive
